# Experimental data as given in paper PMC12136788.
# Where a chain is given by its changes, count along the chain named. In all, about 5,800 sequences were measured (“enrichment r”: median about 0.68, highest 2% from about 11 on). The entries come from a sample that favours the highest values as a whole.
# T1: UNK ZnF1-6 (called full-length) (human, UniProt Q9C0B0 30-357)
# T1 sequence: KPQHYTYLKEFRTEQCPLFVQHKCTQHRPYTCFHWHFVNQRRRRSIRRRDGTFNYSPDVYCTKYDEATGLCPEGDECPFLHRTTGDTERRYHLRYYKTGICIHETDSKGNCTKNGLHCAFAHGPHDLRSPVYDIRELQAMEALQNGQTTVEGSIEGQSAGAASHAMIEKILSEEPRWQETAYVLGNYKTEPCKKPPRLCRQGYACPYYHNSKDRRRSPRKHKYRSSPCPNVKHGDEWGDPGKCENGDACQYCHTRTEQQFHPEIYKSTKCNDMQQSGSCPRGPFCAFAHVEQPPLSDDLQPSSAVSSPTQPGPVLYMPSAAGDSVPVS
# B1: chr10:62095068:62095169:+|3pUTR|ENSG00000150347|msi1|total|mutant (ssRNA)
# RNA: GGGAGUUCUACAGUCCGACGAUCCCAUUUGCUUCAAUUAAUUAUUUACCUUCCUGUGGAAUAAUAUAUAUAUAUAUAUUUAACCGAACCACCGACCGACCCGCCGAAUUCCGAUUAUAAAUGUGUGAGUGCAGAUUAUCCUGCCAACAGAGGAUUGAGCAUCA
# B2: chr10:95311796:95311897:-|3pUTR|ENSG00000095637|unk|FALSE|unique (ssRNA)
# RNA: GGGAGUUCUACAGUCCGACGAUCCAGACAUAGAUUUUUCUGUUCAUUUAUUUUUCUUCAUUGCAGUGGAUUGAUUUGAUAAAUAGAUGUGUUGAAUUACUACAUUUGCUGUACAUAUUAUUUAAUAAACUUUAUUCAGAAUUGCAACAGAGGAUUGAGCAUCA
# B3: chr6:142752714:142752806:-|3pUTR|ENSG00000010818|msi1_unk|total|mutant (ssRNA)
# RNA: GGGAGUUCUACAGUCCGACGAUCUUUUCUUUACUUUGCUUAUAUUCUUAUAAGCAUUUUUCCGCAGUAAUUUGUACAUAUUUCCGAAUUUGUGUAUCUGCUUUGUAAUAAAUGUAAUUUCUUUCCUUUUUUGGACACUUGGAUCAACAGAGGAUUGAGCAUCA
# B4: chr6:133987709:133987810:+|3pUTR|ENSG00000028839|unk|FALSE|unique (ssRNA)
# RNA: GGGAGUUCUACAGUCCGACGAUCAAUAACAAAUAGGAAUUUUUUUUCUUGCAGAUUAGAAAUAAAAACGUGUAUAUAAACUCUAGGGAACCAGACUAGAAGUUUAUAGAUAAAGGAUAAUGUUUUAUGUUGCUAAUUUAAUAUCAACAGAGGAUUGAGCAUCA
# B5: chr10:110135209:110135310:+|3pUTR|ENSG00000148700|msi1|FALSE|bound_elsewhere (ssRNA)
# RNA: GGGAGUUCUACAGUCCGACGAUCCUCUCUAUUGGAAGAUUUUUUUAAUGUUCUACAUCAUUUAUGUUGUAUUACAAUGUAUGUAGAAAUAGUAACCUGUGAACUAUGCUUUUCCAUAACUUUUUAAAAAUAUAUAUAUCUAAACAACAGAGGAUUGAGCAUCA
# B6: chr4:138167974:138168075:-|3pUTR|ENSG00000151012|msi1|FALSE|unique (ssRNA)
# RNA: GGGAGUUCUACAGUCCGACGAUCCACAAAAUCUGCAUUGUCCAUGUGAGUAAAGUAAAAUAAUUCCUGUUAUUUUUUUCUGUUAGAAAUAAGUAUGGAGGAUAUGUUUUUAAAAAUUUAUGAGUUAAUUGAAAUAUCCAUAUACAACAGAGGAUUGAGCAUCA
# B7: chr14:53043751:53043854:-|3pUTR|ENSG00000100523|unk|FALSE|unique (ssRNA)
# RNA: GGGAGUUCUACAGUCCGACGAUCACUUAGAUUAAAUCUUGCUUUAUUUUUACUUUAAAAUUAGUCUUGCUAAGGCCUUAUGUUAGUUCAUACUUUCUUUUCAACAGUAAUCUUGUUUAUAAUCCAGUGUUUCUGUGUUUUAGGCAACAGAGGAUUGAGCAUCA
# B8: chr5:72209348:72209524:+|3pUTR|ENSG00000131711|msi1_unk|FALSE|overlapping (ssRNA)
# RNA: GGGAGUUCUACAGUCCGACGAUCUUAUGUCUUAUAAUCCUGCAUCACUUCUAUCCUAUCCAGUCAUAUCUAAUGUAGAAAAUUAGUUUCCAGUGAAAGUAAUAUGUAGUGCUUUUAUGAUAUUUGUGUGCAAUAUCCCCUCUUCAACAGAGGAUUGAGCAUCA
# B9: chr9:123379744:123379845:-|3pUTR|ENSG00000119522|msi1|total|mutant (ssRNA)
# RNA: GGGAGUUCUACAGUCCGACGAUCGUGUUUCAGCACCGAUUCCAGUUUCGCACCCUGGGCAGACCCCCAGGCCCCAUCCGGGACCGGGCAGAGGAGGUGCUGGCGGCCCCAGGGAAGGAGGGUGUGUACCCCAAGGCCCCCUGGCAACAGAGGAUUGAGCAUCA
# B10: chr3:98797553:98797658:-|3pUTR|ENSG00000057019|msi1|total|mutant (ssRNA)
# RNA: GGGAGUUCUACAGUCCGACGAUCAUUUCAUUCAUUGAAGAAUCAAUACAUAUUUUGUUUCAAAAUGUUUGAAACAAAAGACACCGAUGGCCGACUUUUAUUAAAACAUAUAUGGAUGUGGAAAGCACAUAUAUUAAUGCAGUCCAACAGAGGAUUGAGCAUCA
# B11: chr15:52550718:52550819:-|3pUTR|ENSG00000128989|msi1|FALSE|unique (ssRNA)
# RNA: GGGAGUUCUACAGUCCGACGAUCUUUAUAUAAACUUUUUAAAUGUAGAAACUUUUUACUUCCACACUCAGUUUUGGAGACCCUAGAAUAAAAGGCUUCAAUACUCUGCAUUCCAUGCCCUCUGCCACCUGCUUUUUUUUCCCCCAACAGAGGAUUGAGCAUCA
# B12: chrX:100674576:100674677:+|3pUTR|ENSG00000102359|msi1|FALSE|bound_elsewhere (ssRNA)
# RNA: GGGAGUUCUACAGUCCGACGAUCUUGCAAUCCACACCAAAUCAAUCUUUGAAAACAUUCCUCCAUUCGGUUCAUACAUACAGUAGAAACCACUGUGGCUGCCCUUAAUCCAGUGUGCUUAUAGGAAAUCAGUUAGCAGCUGACCAACAGAGGAUUGAGCAUCA
# B13: chr7:7607225:7607326:+|3pUTR|ENSG00000164654|msi1|total|mutant (ssRNA)
# RNA: GGGAGUUCUACAGUCCGACGAUCUUUGAGUGAUUUUGAUAUGCUUCACAGAGACAAAUGCUGCCAAAAUAAACAUCGAAGUACCGACAUGAGUUCUGUUCAGCAGGUUGAAAAGUCUGAUUCCGAAAAACUUUCUAAGUUUUGCAACAGAGGAUUGAGCAUCA
# B14: chr3:129431351:129431457:-|3pUTR|ENSG00000129071|unk|FALSE|unique (ssRNA)
# RNA: GGGAGUUCUACAGUCCGACGAUCACUUCAAAAAAGCUUAAUUAAGUACAACCAACCACCUUUCCAGCCAUAGAGAUUUUAAUUAGCCCAACUAGAAGCCUAGUGUGUGUGCUUUCUUAAUGUGUGUGCCAAUGGUGGAUCUUUCAACAGAGGAUUGAGCAUCA
# B15: chr14:44928120:44928223:-|3pUTR|ENSG00000179454|unk|total|mutant (ssRNA)
# RNA: GGGAGUUCUACAGUCCGACGAUCCCGUACAGCAGGCCUCCCAGUGCUGAUGUAAAUAUUUGAGCAGUGUUCCGUACCAUUCUCCGUGCAUAUUAAUUUUUUUAUAUAUCCUUAUAAUUUCCGUUUUUUAAGAUCUUUGCUUUUCAACAGAGGAUUGAGCAUCA
# B16: chr14:44928120:44928223:-|3pUTR|ENSG00000179454|unk|FALSE|unique (ssRNA)
# RNA: B15 RNA with C24U, C25A, C71U, C72A, C83U, C84A, C120U, C121A
# B17: chr5:154817497:154817598:+|3pUTR|ENSG00000155506|msi1_unk|FALSE|overlapping (ssRNA)
# RNA: GGGAGUUCUACAGUCCGACGAUCUUAUUGAGAGUAUCUGCUUUCCAGGCUGAAGUGAUUCAUUCAUUAUUCUAGUCCUGCUUUAGUCCUUUGUAAUUUGUGGUAAUUAUGCUUUUCUUUUUAAUACAAAAAAAUGUAUAAAAACAACAGAGGAUUGAGCAUCA
# B18: chr12:54238554:54238587:-|3pUTR|ENSG00000094916|msi1_unk|FALSE|overlapping (ssRNA)
# RNA: GGGAGUUCUACAGUCCGACGAUCGGGAGCACCCAUUUUAAACCUGGAGAGAACCAUGAUGUUUUCUUCUUCAAAUAACAAUCUAGUUUUUUUUCCCCCAGUACUAAAAUUGUAUUGUCUUUCAGACAAUAUAAUUUUUAUUUACAACAGAGGAUUGAGCAUCA
# B19: chr10:73916565:73916770:+|3pUTR|ENSG00000122861|msi1|total|mutant (ssRNA)
# RNA: GGGAGUUCUACAGUCCGACGAUCCUGGUUGUCAUUUUUGCAGCCGAGUCAUCUCCAUCAGCUGUAAGAAGAGACUGGGAAGACCGGCUCUGCACAGAUGGAUUUGCCUGUGCCACCCACCAGGGCGAACGACAACCGCUUUACCAACAGAGGAUUGAGCAUCA
# B20: chr10:72012227:72012328:+|3pUTR|ENSG00000122863|msi1|total|mutant (ssRNA)
# RNA: GGGAGUUCUACAGUCCGACGAUCCAAUGGAAGGAGCUUCAGCAGGAGGUCCUUCCCAGAAGGUUGAUUCUUGGCCUGGGUGGCCGAGGAGAUAUCCUGACCCUAAAGUCUUCCAGCCCCGGGUCAUCCUCUCCUAUACCCGGGCAACAGAGGAUUGAGCAUCA
# B21: chr1:18907414:18907603:-|3pUTR|ENSG00000169991|msi1|total|mutant (ssRNA)
# RNA: GGGAGUUCUACAGUCCGACGAUCCCUUGAUUUCCCUGAUAACUUGAUGUUCUUCCCUCCCUCGCCAGCCAACAACCGAGGCUCCGAGAUCUGUAAUUUCUCUGUGAGAAAGUCUGAAGGGGCCAGGCCUGGUCUCUGCUCCCUCAACAGAGGAUUGAGCAUCA
# B22: chr1:42176760:42176861:-|3pUTR|ENSG00000198815|msi1|total|mutant (ssRNA)
# RNA: GGGAGUUCUACAGUCCGACGAUCGUCGCUCAGAUGUCCUUUGAAGUGGGAGGGAAUCAAUCCGGGGAUAAUUUCAAAUGGAACCGAGUAUUUUGAUAUUGUUCAUUCAGAGGGUGAUGUGUACAUAUCUAUAUUGUAUAUAUGCAACAGAGGAUUGAGCAUCA
# Molecular target: T1, UNK ZnF1-6 (called full-length)
# Experiment: nsRBNS (natural sequence RNA bind-n-seq); RBNS binding buffer (assumed for nsRBNS): 25 mM Tris pH 7.5, 150 mM KCl, 3 mM MgCl2, 0.01% Triton X-100, 500 ug/ml BSA, 20 U/ml SUPERase-In, 4 C; UNK is unkempt and MSI1 is Musashi-1; names of the RNAs are library labels; protein concentration not given here; high values mean tight binding
row,Binder,binding signal [enrichment R]
1,B1,2.12
2,B2,2.42
3,B3,0.576
4,B4,2.44
5,B5,7.46
6,B6,1.08
7,B7,15
8,B8,1.93
9,B9,0.59
10,B10,0.53
11,B11,3.77
12,B12,0.532
13,B13,0.348
14,B14,5.99
15,B15,7.31
16,B16,213
17,B17,1.93
18,B18,9
19,B19,0.561
20,B20,0.492
21,B21,0.733
22,B22,1.09
